Test results: PubChem BioAssay

target: Dickkopf-related protein 1 (Homo sapiens) (UniProt O94907); test: DKK1 binders on small-molecule microarrays, primary screen, biochemical, small-molecule microarray, 635 nm fluorescence scan (AID 1106); settings: DKK1 binding, higher = more signal;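 further: score merges emission near 667 nm with signal to noise over three replicate slides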
Sequence (O94907 whole entry, looked up): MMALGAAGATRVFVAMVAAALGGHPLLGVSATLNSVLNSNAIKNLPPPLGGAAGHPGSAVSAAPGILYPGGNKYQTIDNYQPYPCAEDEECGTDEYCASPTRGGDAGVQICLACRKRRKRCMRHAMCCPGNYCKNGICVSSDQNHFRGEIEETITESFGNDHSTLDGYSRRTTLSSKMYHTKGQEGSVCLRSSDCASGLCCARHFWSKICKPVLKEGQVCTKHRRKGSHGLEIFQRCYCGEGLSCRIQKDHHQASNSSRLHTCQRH

| SMILES | composite z-score |
| --- | --- |
| COc1ccc(OC[C@@H]2CC3[C@@H](c4ccc(Br)cc4)[C@H](C)CC[C@H]3C(=O)O2)cc1 (some centres not stated) | 0.827 |
| COC(=O)[C@H](C)NC(=O)CCC1CC(OC(=O)NCCc2ccc(F)cc2)CC2(CCCC(COC(=O)NCC3CCCCC3)O2)O1 (some centres not stated) | 0.678 |
| COC(=O)[C@H](C)NC(=O)CCC1CC(OC(=O)NCc2cccc3ccccc23)CC2(CCCC(COC(=O)NCCC(C)C)O2)O1 (some centres not stated) | 0.188 |
| O=C1[C@H]2[C@H]3[C@H](O)[C@H](O)CC(=NOC[C@@H](O)COCc4ccco4)[C@@H]3CC[C@H]2C(=O)N1c1cccc(Oc2ccccc2)c1 | 0.461 |
| CCOC(=O)NN=C1C[C@@H](O)[C@@H](O)[C@@H]2[C@@H]3C(=O)N(C[C@@H]4CCCO4)C(=O)[C@@H]3CC[C@H]12 | 0.504 |
| C[C@@H](c1ccccc1)N1C(=O)[C@H]2[C@H]3[C@H](O)[C@H](O)CC(=NOCc4ccccc4)[C@@H]3CC[C@H]2C1=O | -1 |
| CCOC(=O)[C@H](Cc1ccccc1)NC(=O)CCC1CC(OC(=O)NCc2ccc3c(c2)OCO3)CC2(CCCC(COC(=O)NCCOc3ccccc3)O2)O1 (some centres not stated) | 1.16 |
| C[C@H]1CC[C@H]2C(=O)N[C@H](Cc3ccccc3)C(=O)N2[C@@H]1c1ccccc1 | 0.768 |
| CCN1C(=O)[C@H]2[C@H]3[C@H](O)[C@H](O)CC(=NOCC[C@@H]4C=C[C@H](OC(C)=O)[C@@H](COC(C)=O)O4)[C@@H]3CC[C@H]2C1=O | 0.476 |
| CCCNC(=O)OC[C@H]1O[C@H](CCON=C[C@@H](NS(=O)(=O)c2ccc(C)cc2)[C@H](C)C=CCC(=O)OC)C=C[C@@H]1Oc1ccc(OC)cc1 | -0.0968 |
| C#CCCCON=C1C[C@@H](O)[C@@H](O)[C@@H]2[C@@H]3C(=O)N(C[C@@H]4CCCO4)C(=O)[C@@H]3CC[C@H]12 | 0.481 |
| CC(C)CON=C1C[C@@H](O)[C@@H](O)[C@@H]2[C@@H]3C(=O)N(c4ccc(F)cc4F)C(=O)[C@@H]3CC[C@@H]12 | 0.289 |
| O=C1C=C[C@@H](O)[C@@H]2[C@@H]3C(=O)N(Cc4ccccc4)C(=O)[C@@H]3CC[C@@H]12 | 0.232 |
| CC1(C)O[C@H]2OC([C@H](O)CON3C(=O)c4ccccc4C3=O)[C@H](O)[C@H]2O1 (some centres not stated) | 0.46 |
| C[C@H]1CC[C@H]2C(=O)OC(COc3ccc(C(C)(C)C)cc3)CN2[C@@H]1c1ccc(Br)cc1 (some centres not stated) | -0.039 |
| CC1(C)O[C@H]2O[C@H]([C@H](O)CON=C3[C@H]4CCn5c(=O)n(-c6ccccc6)c(=O)n5[C@H]4[C@H](O)[C@@H]4O[C@H]34)[C@H](O)[C@H]2O1 | 0.0043 |
| CC(C)=CCCC(C)=CCON=C1C[C@@H](O)[C@@H](O)[C@@H]2[C@@H]3C(=O)N(c4cccc(Oc5ccccc5)c4)C(=O)[C@@H]3CC[C@H]12 | 0.419 |
| CCOC(=O)[C@H](Cc1ccccc1)NC(=O)CCC1CC(OC(=O)NCc2cccc3ccccc23)CC2(CCCC(COC(=O)NCc3ccc4c(c3)OCO4)O2)O1 (some centres not stated) | 0.141 |
| CCCC[C@H]1CN2[C@@H](CC[C@@H](C)[C@@H]2c2ccc(Br)cc2)C(=O)O1 | 0.296 |
| CCOC(=O)[C@H](CC(C)C)NC(=O)CCC1CC(OC(=O)NCc2ccc3c(c2)OCO3)CC2(CCCC(COC(=O)NCCOc3ccccc3)O2)O1 (some centres not stated) | 0.826 |
| CCOC(=O)NN=C1C[C@@H](O)[C@@H](O)[C@@H]2[C@@H]3C(=O)N(CC)C(=O)[C@@H]3CC[C@H]12 | 0.191 |
| COc1ccc(COC(=O)NN=C2C[C@@H](O)[C@@H](O)[C@@H]3[C@@H]4C(=O)N([C@@H](C)c5ccccc5)C(=O)[C@@H]4CC[C@@H]23)cc1 | 0.244 |
| CCN1C(=O)[C@H]2[C@H]3[C@H](O)[C@H](O)CC(=NO[C@H](C)c4cn([C@@H]5COC[C@H]5O)nn4)[C@@H]3CC[C@H]2C1=O | 0.451 |
| C[C@@H]1CC[C@H]2C(=O)O[C@@H](COc3ccc(C(C)(C)C)cc3)CN2[C@H]1c1ccc(Br)cc1 | 0.191 |
| CO[C@H]1COC(=O)CC=C[C@@H](C)COC(=O)[C@H]2CCCN2C(=O)CC=C[C@H]1C | 1.9 |
| CC(CCN1CCCc2nc(C)c(C)cc21)=NO[C@@H](C)c1cn([C@H](CO)Cc2ccccc2)nn1 | 0.928 |

tested on: Inhibin beta A chain (activin A); test: INHBA (activin A) binders on microarrays, primary screen, biochemical, small-molecule microarray, 635 nm fluorescence scan (AID 1107); settings: small-molecule microarray binding, higher = more signal;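 further: mouse activin A protein probed at 4.33 µg/mL on printed slides; score merges bound-protein fluorescence near 667 nm with spot signal-to-noise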

| SMILES | composite z-score |
| --- | --- |
| O=C1[C@H]2[C@H]3[C@H](O)[C@H](O)CC(=NO[C@@H]4O[C@H](CO)[C@@H](O)[C@H](O)[C@H]4O)[C@H]3CC[C@H]2C(=O)N1c1ccc(F)cc1F | -1.81 |
| CCCNC(=O)OC[C@H]1O[C@H](CCON=C2c3cc(OC)ccc3O[C@H](c3cccc(OC)c3)[C@H]2O)C=C[C@@H]1Oc1ccc(OC)cc1 | -0.479 |
| O=C1[C@H]2CCn3c(=O)n(-c4ccccc4)c(=O)n3[C@H]2[C@H](O)[C@@H]2O[C@H]12 | 0.269 |
| CC(C)=CCCC(C)=CCON=C1C[C@@H](O)[C@@H](O)[C@@H]2[C@@H]3C(=O)N(Cc4ccc5c(c4)OCO5)C(=O)[C@@H]3CC[C@H]12 | 1.02 |
| O=C1[C@H]2[C@H]3[C@H](O)[C@H](O)CC(=NOCc4ccccc4)[C@H]3CC[C@H]2C(=O)N1C1CCCCC1 | -0.0077 |
| CC(C)(C)N1C(=O)[C@H]2[C@H]3[C@H](O)[C@H](O)CC(=NOC[C@@H](O)COCc4ccco4)[C@H]3CC[C@H]2C1=O | 0.0091 |
| COC(=O)[C@H](C)NC(=O)CCC1CC(OC(=O)NCc2ccc3c(c2)OCO3)CC2(CCCC(COC(=O)NCCC(C)C)O2)O1 (some centres not stated) | -2.25 |
| COC(=O)[C@H](C)NC(=O)CC=C[C@@H](C)[C@@H]1C=C[C@H](O)[C@@H](CO)O1 | 0.229 |
| CC(CCN1CCCCc2nc(C)c(C)cc21)=NOC[C@@H](O)[C@H]1O[C@@H]2OC(C)(C)O[C@@H]2[C@H]1O | -0.0196 |
| CC(C)=CCCC(C)=CCON=C1[C@H]2CCn3c(=O)n(-c4ccccc4)c(=O)n3[C@H]2[C@H](O)[C@@H]2O[C@H]12 | 0.722 |
| COc1ccc(OC[C@@H]2CC3[C@@H](c4ccc(Br)cc4)[C@H](C)CC[C@H]3C(=O)O2)cc1 (some centres not stated) | 0.483 |
| COC(=O)[C@H](C)NC(=O)CCC1CC(OC(=O)NCCc2ccc(F)cc2)CC2(CCCC(COC(=O)NCC3CCCCC3)O2)O1 (some centres not stated) | 0.0532 |
| COC(=O)[C@H](C)NC(=O)CCC1CC(OC(=O)NCc2cccc3ccccc23)CC2(CCCC(COC(=O)NCCC(C)C)O2)O1 (some centres not stated) | 0.199 |
| O=C1[C@H]2[C@H]3[C@H](O)[C@H](O)CC(=NOC[C@@H](O)COCc4ccco4)[C@@H]3CC[C@H]2C(=O)N1c1cccc(Oc2ccccc2)c1 | 0.831 |
| CCOC(=O)NN=C1C[C@@H](O)[C@@H](O)[C@@H]2[C@@H]3C(=O)N(C[C@@H]4CCCO4)C(=O)[C@@H]3CC[C@H]12 | 0.17 |
| C[C@@H](c1ccccc1)N1C(=O)[C@H]2[C@H]3[C@H](O)[C@H](O)CC(=NOCc4ccccc4)[C@@H]3CC[C@H]2C1=O | 0.549 |
| CCOC(=O)[C@H](Cc1ccccc1)NC(=O)CCC1CC(OC(=O)NCc2ccc3c(c2)OCO3)CC2(CCCC(COC(=O)NCCOc3ccccc3)O2)O1 (some centres not stated) | -0.0859 |
| C[C@H]1CC[C@H]2C(=O)N[C@H](Cc3ccccc3)C(=O)N2[C@@H]1c1ccccc1 | 0.595 |

| SMILES | composite z-score |
| --- | --- |
| CCN1C(=O)[C@H]2[C@H]3[C@H](O)[C@H](O)CC(=NOCC[C@@H]4C=C[C@H](OC(C)=O)[C@@H](COC(C)=O)O4)[C@@H]3CC[C@H]2C1=O | 0.079 |
| CCCNC(=O)OC[C@H]1O[C@H](CCON=C[C@@H](NS(=O)(=O)c2ccc(C)cc2)[C@H](C)C=CCC(=O)OC)C=C[C@@H]1Oc1ccc(OC)cc1 | 0.32 |
| C#CCCCON=C1C[C@@H](O)[C@@H](O)[C@@H]2[C@@H]3C(=O)N(C[C@@H]4CCCO4)C(=O)[C@@H]3CC[C@H]12 | -0.0374 |
| CC(C)CON=C1C[C@@H](O)[C@@H](O)[C@@H]2[C@@H]3C(=O)N(c4ccc(F)cc4F)C(=O)[C@@H]3CC[C@@H]12 | -0.287 |
| O=C1C=C[C@@H](O)[C@@H]2[C@@H]3C(=O)N(Cc4ccccc4)C(=O)[C@@H]3CC[C@@H]12 | 0.181 |
| CC1(C)O[C@H]2OC([C@H](O)CON3C(=O)c4ccccc4C3=O)[C@H](O)[C@H]2O1 (some centres not stated) | -0.582 |
| C[C@H]1CC[C@H]2C(=O)OC(COc3ccc(C(C)(C)C)cc3)CN2[C@@H]1c1ccc(Br)cc1 (some centres not stated) | 0.451 |
| CC1(C)O[C@H]2O[C@H]([C@H](O)CON=C3[C@H]4CCn5c(=O)n(-c6ccccc6)c(=O)n5[C@H]4[C@H](O)[C@@H]4O[C@H]34)[C@H](O)[C@H]2O1 | 0.695 |
| CC(C)=CCCC(C)=CCON=C1C[C@@H](O)[C@@H](O)[C@@H]2[C@@H]3C(=O)N(c4cccc(Oc5ccccc5)c4)C(=O)[C@@H]3CC[C@H]12 | 0.657 |
| CCOC(=O)[C@H](Cc1ccccc1)NC(=O)CCC1CC(OC(=O)NCc2cccc3ccccc23)CC2(CCCC(COC(=O)NCc3ccc4c(c3)OCO4)O2)O1 (some centres not stated) | 0.325 |
| CCCC[C@H]1CN2[C@@H](CC[C@@H](C)[C@@H]2c2ccc(Br)cc2)C(=O)O1 | 0.0442 |
| CCOC(=O)[C@H](CC(C)C)NC(=O)CCC1CC(OC(=O)NCc2ccc3c(c2)OCO3)CC2(CCCC(COC(=O)NCCOc3ccccc3)O2)O1 (some centres not stated) | 0.267 |
| CCOC(=O)NN=C1C[C@@H](O)[C@@H](O)[C@@H]2[C@@H]3C(=O)N(CC)C(=O)[C@@H]3CC[C@H]12 | -0.145 |
| COc1ccc(COC(=O)NN=C2C[C@@H](O)[C@@H](O)[C@@H]3[C@@H]4C(=O)N([C@@H](C)c5ccccc5)C(=O)[C@@H]4CC[C@@H]23)cc1 | 0.878 |
| CCN1C(=O)[C@H]2[C@H]3[C@H](O)[C@H](O)CC(=NO[C@H](C)c4cn([C@@H]5COC[C@H]5O)nn4)[C@@H]3CC[C@H]2C1=O | -0.322 |
| C[C@@H]1CC[C@H]2C(=O)O[C@@H](COc3ccc(C(C)(C)C)cc3)CN2[C@H]1c1ccc(Br)cc1 | 0.0996 |
| CO[C@H]1COC(=O)CC=C[C@@H](C)COC(=O)[C@H]2CCCN2C(=O)CC=C[C@H]1C | 1.32 |
| CC(CCN1CCCc2nc(C)c(C)cc21)=NO[C@@H](C)c1cn([C@H](CO)Cc2ccccc2)nn1 | 1.19 |
